Assay results from PubChem BioAssay AID757 (NMMLSC, 2007).
The whole screen tested about 190,000 compounds, of which about 520 (0.27%) were called active. About 2% were inconclusive and are not listed.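 The calls were made as follows: active = GTP binding activity at least 20 points away from the 100% control level, either lower or higher; inconclusive = compound flagged as likely green fluorescent, judged across all proteins; inactive = the rest.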 The full list was thinned out, with actives kept by preference.

What follows are compounds tested against Ras-related C3 botulinum toxin substrate 1 (Homo sapiens) (UniProt P63000) (assay: compounds altering fluorescent GTP loading on wildtype Rac1 – biochemical, GST-Rac1 beads, flow cytometry, multiplex, primary screen (AID 757)). Settings: at 10 µM, actives lie on both sides, 0 = cold GTP competed, 100 = untreated.

SMILES	GTP binding activity (% of control)
Cc1cccc(NC(=S)N2CCC(O)CC2)c1C	100% (inactive)
O=C(CNC1CCCCC1)NCC1(c2ccccc2)CCCC1	98% (inactive)
CSCC(NS(=O)(=O)c1ccc(C)cc1)C(=O)O (stereo not drawn)	104% (inactive)
COc1cc2c(cc1OC)CC1(CCCCC1)N=C2	102% (inactive)
Cc1cccc(NC(=S)NC23CN4CN(CN(C4)C2)C3)c1	99% (inactive)
COc1ccc(C)cc1NC(=O)NCc1ccccn1	103% (inactive)
COc1ccc(C2(CNC(=O)C(c3ccccc3)c3ccccc3)CCOCC2)cc1OC	123% [activator] (active)
COc1ccccc1-c1noc(CSc2nc(C)cc(=O)[nH]2)n1	93% (inactive)
CNC(=S)Nc1ccc([N+](=O)[O-])cc1	101% (inactive)
CC1(C)CN=C(N2CCN(c3ncnc4sc5c(c34)CCCC5)CC2)S1	99% (inactive)
O=C(CSc1ccsc1[N+](=O)[O-])N1CCCCC1	102% (inactive)
COc1cccc(OCCCN2CCCCCC2)c1	95% (inactive)
Cn1ncc(N2CCN(S(=O)(=O)c3ccc(Br)cc3)CC2)c(Cl)c1=O	99% (inactive)
O=C(CSc1ccccc1)Nc1ccc(C(=O)Nc2cccc(O)c2)cc1	75% (active)
COc1c(F)c(F)c(C(=O)O)c(Nc2ccccc2C)c1F	101% (inactive)
Cc1ccc(Nc2c(F)c(F)c(F)c(F)c2C(=O)O)c(C)c1	154% [activator] (active)
CC(=O)c1ccc(-c2nnc(CCC(=O)N(C)Cc3cnc4ccccn34)o2)s1	92% (inactive)
CCCCCN1CC(O)=C(c2ccccc2)C1=N	104% (inactive)
Cc1ccc(NC(=S)NC(=O)c2ccc(-c3ccccc3)cc2)c(C)c1	99% (inactive)
O=[N+]([O-])c1cccc(Nc2c3ccccc3nc3ccccc23)c1	93% (inactive)
CC(=O)Nc1ccc(S(=O)(=O)NC2(C(F)(F)F)C(=O)NC(C)=C2C#N)cc1 (stereo not drawn)	105% (inactive)
CCCSc1nc2[nH]ncc2c(=O)[nH]1	100% (inactive)
Cn1c(=NC(=O)c2ccc3c(c2)OCCO3)sc2cc(S(C)(=O)=O)ccc21	100% (inactive)
COc1cc(NS(=O)(=O)c2ccc(NC(=O)c3ccc(S(=O)(=O)N4CCCCC4)cc3)cc2)ncn1	95% (inactive)
c1ccc(-c2nnc(N3CCOCC3)c3ccccc23)cc1	97% (inactive)
CCOC(=O)c1sc2nc(C)nc(Nc3ccc(OC)c(OC)c3)c2c1C	89% (inactive)
COc1ccc(CC(NC(C)=O)C(=O)NC2CCN(C(=O)c3ccc(OC)c(OC)c3)CC2)cc1OC (stereo not drawn)	98% (inactive)

SMILES	GTP binding activity (% of control)
CCC1SC(CC)C(=O)N(CC(=O)NC2CCCCC2)C1=O (stereo not drawn)	99% (inactive)
Cc1cc(C)cc(C(=O)NCC(=O)OCC(=O)N2CCCCC2)c1	99% (inactive)
O=C(CSc1nn(-c2ccc(F)cc2)c(=S)s1)NC1CCS(=O)(=O)C1 (stereo not drawn)	104% (inactive)
CC1CC1C(=O)OCC(=O)c1c(N)n(C)c(=O)n(C)c1=O (stereo not drawn)	92% (inactive)
COc1ccc(Br)cc1/C=N/Nc1ccc(Cl)c(C(=O)O)c1	93% (inactive)
CCOC(=O)N1CCN(Cc2nc(Cc3cccc(C(F)(F)F)c3)no2)CC1	99% (inactive)
CCc1nc(C)cn1S(=O)(=O)c1cc([N+](=O)[O-])ccc1Cl	96% (inactive)
CN(c1ccc(OCC(=O)OCC(=O)Nc2cccc([N+](=O)[O-])c2)cc1)S(=O)(=O)c1ccc(F)cc1	101% (inactive)
Cc1cc(NC(=O)CN2C(=O)NC(CCc3ccccc3)C2=O)no1 (stereo not drawn)	100% (inactive)
CC(C)CCN1CCN(C/C=C/c2ccco2)CC1CCO (stereo not drawn)	94% (inactive)
COc1cccc(-c2ccc(SCC(=O)N3CCN(c4ccccc4)CC3)nn2)c1	92% (inactive)
Cc1c(CN2CCCCC2)c(O)n(CCO)c(=O)c1C#N	94% (inactive)
CC1CCC2(CC1)NC(=O)N(Cc1nnc(-c3cccs3)o1)C2=O (stereo not drawn)	94% (inactive)
O=C(NCCCN1CCOCC1)c1ccc(N2CCCC2)c([N+](=O)[O-])c1	99% (inactive)
CN(C)CCN=c1cc(-c2ccccc2)oc2ccc(Cl)cc12	102% (inactive)
Nc1[nH]c(=S)nc2nc(-c3ccccc3)c(-c3ccccc3)nc12	79% (active)
O=C(CN1CCN(Cc2ccc(F)cc2Cl)C1=O)NCc1cccs1	99% (inactive)
CC(=O)NC(Cc1ccc(F)c(F)c1)C(=O)NC1CCN(C(=O)c2ccc(C)cc2)CC1 (stereo not drawn)	103% (inactive)
O=C(NC1CCCCC1)C1CCCN(S(=O)(=O)c2ccc(Br)s2)C1 (stereo not drawn)	100% (inactive)
COc1cc(/C=N/NC(=S)Nc2cccnc2)cc(OC)c1O	77% (active)
O=C(O)/C=C/c1cn(Cc2ccccc2)nc1-c1cccs1	157% [activator] (active)
COc1ncnc2sc3c(c12)CCCC3	104% (inactive)
CCN(CC)CCCNC(=O)Cn1cnc2sc(C)c(S(=O)(=O)N3CCN(c4ncccn4)CC3)c2c1=O	93% (inactive)
CNc1[nH]ncc1[N+](=O)[O-]	95% (inactive)
CCN(CC)C(=O)CS(=O)CC(=O)Nc1cc(OCCOC)c(Cl)cc1Cl (stereo not drawn)	103% (inactive)
N/C(=N\OC(=O)c1ccc2c(c1)OCO2)c1ccc(Br)cc1	94% (inactive)
